# Rango release inh = inhibitors of RanGTP-induced Rango-importin beta complex dissociation. Potency, µM (top dose mostly 46.1 µM). 340,000 tested, 0.071% active. Biochemical FRET Rango-importin beta, RanGTP-induced dissociation. AID 540253. O95149+P62826; further: nearly all actives have a fitted effect of over 45% in size
#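 Rango/importin beta premix (0.1/0.25 uM final), PBS + 1 mM DTT + 0.02% Tween-20 + 0.1% BSA; cpd 5 min RT; FRET pre-read; + RanGTP-RCC1 (0.6 uM Ran, 2 mM GTP, 0.2 uM RCC1); 45 min RT; FRET post-read, ex 430, em 486/530 nm.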
# CBFb-RUNX1 inh = inhibitors of human CBF-beta and RUNX1 interaction. Q01196+Q13951. AlphaScreen CBFb-His/RUNX1-biotin binding, biochemical. Potency, µM (doses to about 59.8 µM), most hits filed as inhibitors. 230,000 tested, under 10 active. AID 1477; active means well fitted curve in the direction sought with a large enough effect; inconclusive means small, poorly fitted or top-dose-only effect, or effect the other way, or another doubt; inactive means no such curve, though single readings can be large or run the other way
#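 CBFb-His/RUNX1-biotin, 30 nM each, preincubated 20 min RT; compound 15 min RT; Ni + streptavidin beads 50 ng each, 90 min RT; AlphaScreen read.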
# ClpP mod = qHTS Assay for Activators of ClpP | purified B. subtilis ClpP, FRET peptide cleavage, 20 min | Potency, µM (doses to about 57.5 µM) | 340,000 tested, 1.9% active | AID 651965, 2013; active means well fitted falling curve with a large enough effect; inconclusive means small, poorly fitted or top-dose-only effect; inactive means no such curve, though single readings can be large or run the other way; further: the source files actives as falling curves though it sought activators and does not explain the sign; nearly all actives have a fitted effect of over 65% in size
#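 ClpP 10 microg/mL final, pH 8 Tris/KCl buffer with BSA, glycerol, Tween-20; compound pinned in; FRET-FV substrate; RT 20 min; Ex320/Em430; ΔFRET vs ADEP 5.8 microM, DMSO, no enzyme.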
# MBNL1 CUG block = blocks human MBNL1 binding to CUG repeat RNA; 280,000 tested, 0.036% active; Potency, µM (doses to about 57.5 µM), most hits filed as inhibitors; TR-FRET MBNL1-His/biotin-(CUG)12 binding, 665/545 ratio; active means well fitted inhibition curve with a large enough effect in the signal ratio, with a control signal flat, not every such curve was filed as active; inconclusive means small, poorly fitted or top-dose-only effect, or effect the other way, or a change in a side signal; inactive means no such curve, though single readings can be large or run the other way; the % refers to the signal ratio
#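 His-tagged MBNL1 binding to biotinylated (CUG)12 RNA was measured by TR-FRET using terbium anti-His antibody (0.055 ng/ul final) and streptavidin-XL665 (5 nM final). Compounds were titrated 92 nM to 58 uM; 60 min at room temperature.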
# Rango complex inh = inhibitors of Rango-importin beta complex formation; Rango CFP/YFP FRET sensor + importin beta, 45 min; Potency, µM (doses to about 92.2 µM); 340,000 tested, 0.031% active; AID 540263; further: nearly all actives have a fitted effect of over 15% in size
#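 Inhibition scored from the CFP 486 nm/YFP 530 nm FRET ratio 45 min after adding 0.125 microM importin beta to 50 nM Rango biosensor preincubated 5 min with compound (room temperature, PBS with DTT, Tween-20, BSA). No-importin wells as positive control.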
# Hits are given with their value; 0 = inactive; ? = inconclusive; - = no result given; ! = repeats disagree; [ ] = dose if it differs, or a comment. The full list was thinned out, with hits kept by preference. Unless noted, the call rests on the fitted dose curve.
SMILES,Rango release inh,CBFb-RUNX1 inh,ClpP mod,MBNL1 CUG block,Rango complex inh
C(=C\c1nc2ccccc2nc1/C=C/c1ccc2c(c1)OCO2)/c1ccc2c(c1)OCO2,-,-,0,-,-
CCOC(=O)c1ccc2[nH]c(C)cc(=O)c2c1,0,0,3.5µM,0,0
CCCC(=O)NCCc1cc2ccc(OC)cc2[nH]c1=O,0,0,0,0,0
CCc1c(C)c2ccc(O)c(CN3CCN(c4ccc(OC)cc4)CC3)c2oc1=O,-,-,0,-,-
CCOC(=O)CC(=O)CSc1nc2ccsc2c(=O)n1Cc1ccccc1,-,-,0,-,-
CCOc1cc(/C=C2\CCC/C(=C\c3cc(Cl)c(O)c(OCC)c3)C2=O)cc(Cl)c1O,6.5µM,0,0,0,?
CC(NC(=O)c1ccccc1F)c1nnc(SCC(=O)N2CCN(c3ccccc3)CC2)n1C (stereo unspecified),0,0,25.1µM,0,0
O=S(=O)(c1cccc2ccccc12)N1CCN(c2nc(-c3cccs3)nc3ccccc23)CC1,-,-,0,-,-
CCOc1cc2[nH]c(=O)n(CCCCC(=O)NCc3ccco3)c(=O)c2cc1OCC,0,0,35µM,0,0
C#C[C@]1(O)CCC2C3CCC4=C(CCC(=O)C4)C3CC[C@@]21C (stereo partly specified),-,0,-,-,-
Oc1cccc(/C=N/c2c(-c3ccco3)nc3ccccn23)c1,?,0,28µM,?,?
COc1cc(C2Nc3ccccc3-c3cc(C)nn32)ccc1O (stereo unspecified),-,-,32µM,-,-
Cc1cccc(Cn2cc(S(=O)(=O)c3cccc(C)c3)c(=O)c3cc(F)c(N4CCOCC4)cc32)c1,-,-,0,-,-
Cc1ccc(-n2nc(CO)c(C(=O)NC(C)CCCc3ccccc3)n2)cc1C (stereo unspecified),-,-,35µM,-,-
COc1cc(-c2nc(-c3ccccc3)c(-c3cccs3)[nH]2)cc(OC)c1O,0,0,28.2µM,0,?
O=C(NCc1ccco1)c1ccc(-c2ccc(F)c(F)c2)c2ccoc12,-,-,35.5µM,-,-
CCCCCCc1c(O)c2ccccc2[nH]c1=O,0,0,25.1µM,0,0
CCOc1cc(-c2nc3ccccn3c2NCC2CCCO2)ccc1O (stereo unspecified),0,0,?,0,0
CCOC(=O)c1ccccc1N=N/C(C(C)=O)=C(/C)O,0,0,28.2µM,0,0
COc1cc2ncc3c(-c4ccc(C)cc4)nn(-c4ccc(F)cc4F)c3c2cc1OC,-,-,0,-,-
COc1ccc2[nH]c(C)cc(=O)c2c1,0,0,25µM,0,0
O=C(Nc1ccc2nn(-c3ccccc3)nc2c1)c1ccc2c(c1)OCCO2,0,0,8.9µM,0,0
Cn1c(CNC(=O)c2ccccc2F)nnc1SCC(=O)N1CCN(c2ccccc2)CC1,0,0,-,0,0
Cc1ccc(S(=O)(=O)N2CCN(c3ccc(C(=O)N4CCOCC4)cc3[N+](=O)[O-])CC2)cc1,0,0,28µM,?,0
CC[C@H](C)[C@H](NC(=O)[C@@H](NC(=O)[C@@H](NC(=O)[C@H](CCC(=O)O)NC(=O)[C@H](CCC(=O)O)NC(=O)[C@H](CCC(=O)O)NC(=O)[C@H](C)NC(=O)[C@@H](N)CC(C)C)C(C)C)C(C)C)C(=O)N[C@@H](CCCNC(=N)N)C(=O)N[C@@H](CO)C(=O)N[C@@H](C)C(=O)N[C@@H](CC(N)=O)C(=O)N[C@@H](Cc1ccccc1)C(=O)N[C@H](C(=O)N[C@@H](CC(=O)O)C(=O)N[C@@H](CC(N)=O)C(=O)O)[C@@H](C)O,-,0,-,-,-
SMILES,Rango release inh,CBFb-RUNX1 inh,ClpP mod,MBNL1 CUG block,Rango complex inh
COc1ccc(N2C(=O)c3ccccc3NC2c2ccc(OC)c(Cn3nnc4ccccc43)c2)cc1 (stereo unspecified),0,0,31.6µM,0,0
CCNC(=O)c1c(O)c2ccccc2[nH]c1=O,?,0,25.1µM,0,?
Cc1cc(C(F)(F)F)c2c(=O)[nH]c(=O)n(Cc3ccccc3)c2n1,0,0,0,0,0
COC(=O)c1cc2c(ccn2-c2ccc(F)cc2)n1Cc1ccc(OC(C)=O)cc1,0,0,28µM,0,?
c1ccc2oc(-c3ccc4nc[nH]c4c3)nc2c1,0,0,25µM,0,0
COc1ccc(C2Nc3ccccc3-c3cc(C)nn32)cc1OC (stereo unspecified),-,-,14µM,-,-
COCCN1CC(O)=C(c2nc3ccccc3c(=O)[nH]2)C1=N,0,0,?,0,0
CCOC(=O)CNc1c(-c2ccc(OC)cc2)nc2ccc(Cl)cn12,0,0,0,?,0
O=C1NC(c2cccs2)Nc2ccccc21 (stereo unspecified),0,?,?,0,0
Cc1nc(SCC(=O)Nc2c(C)n(C)n(-c3ccccc3)c2=O)nc(C)c1C,0,0,0,0,0
Cc1ccc(NC(=O)CN2CCc3ccccc3C2)cc1S(=O)(=O)N(C)C,0,0,-,0,0
CCCCN(C)CCNC(=O)c1cc2c(-c3ccccc3F)nn(C)c2s1,0,-,25µM,0,0
Cc1cccc(C)c1Nc1c(-c2ccccc2Cl)nc2cnccn12,-,-,0,-,-
CN(CC(=O)N1CCOCC1)S(=O)(=O)c1cc(Cl)ccc1Cl,0,-,-,0,0
CC(C)C[C@H](NC(=O)[C@H](CC(C)C)NC(=O)[C@H](CCC(N)=O)NC(=O)[C@H](CO)NC(=O)[C@@H]1CCCN1C(=O)[C@H](CO)NC(=O)[C@H](CO)NC(=O)[C@@H](NC(=O)[C@H](Cc1cnc[nH]1)NC(=O)[C@H](CCC(=O)O)NC(=O)[C@H](Cc1ccc(O)cc1)NC(=O)[C@H](CCCCN)NC(=O)[C@H](CCC(N)=O)NC(=O)[C@H](Cc1ccc(O)cc1)NC(=O)[C@H](CC(=O)O)NC(=O)[C@@H](NC(=O)[C@@H]1CCCN1C(=O)[C@H](CC(=O)O)NC(=O)[C@H](CC(N)=O)NC(=O)[C@H](CC(=O)O)NC(=O)CNC(=O)[C@H](CC(=O)O)NC(=O)[C@@H]1CCCN1C(=O)[C@H](CCC(N)=O)NC(=O)[C@H](Cc1ccc(O)cc1)NC(=O)[C@H](C)NC(=O)[C@H](Cc1c[nH]c2ccccc12)NC(=O)[C@H](Cc1ccccc1)NC(=O)[C@@H](NC(=O)[C@@H](N)CO)[C@@H](C)O)[C@@H](C)O)[C@@H](C)O)C(=O)N[C@@H](C)C(=O)N1CCC[C@H]1C(=O)NCC(=O)N[C@@H](CC(=O)O)C(=O)N[C@@H](Cc1ccc(O)cc1)C(=O)O,-,0,-,-,-
CC(C)c1ccc(-c2cc(C(=O)N3N=C(C(F)F)CC3(O)C(F)F)c3ccccc3n2)cc1 (stereo unspecified),0,0,28µM,0,?
COC(=O)c1ccc2[nH]c(C)cc(=O)c2c1,0,0,28µM,0,0
NNC(=O)c1ccc(CN2C(=O)c3cccc4cccc2c34)cc1,18µM,0,0,0,?
Cc1cc(C(=O)N/N=C/c2cc(Br)cc(Br)c2OC(=O)c2cccc(F)c2)n[nH]1,3.7µM,0,-,0,?
Cc1ccc(OCCC(=O)OCC(=O)NNC(=O)c2ccccc2)cc1,0,-,25µM,-,0
OCCCc1nc2n(n1)C(c1ccccc1Cl)C=C(c1cccs1)N2 (stereo unspecified),?,0,22.4µM,0,?
ClC(Br)=C(n1cnc2ccccc21)n1cnc2ccccc21,0,0,25.1µM,0,0
CCOC(=O)c1ccc(N2CCN(c3ccc(F)cc3)CC2)c(NC(=O)Nc2cccc(OC)c2)c1,0,0,28µM,-,0
CCCn1cc(S(=O)(=O)c2ccc(OC)cc2)c(=O)c2cc(F)c(N3CCCC(C)C3)cc21 (stereo unspecified),-,-,20µM,-,-
CCOc1ccccc1CNC(=O)c1cn(C)c(=O)c2c1c1ccccc1n2C,0,0,11µM,0,?
SMILES,Rango release inh,CBFb-RUNX1 inh,ClpP mod,MBNL1 CUG block,Rango complex inh
COc1cc2c(cc1NC(=S)Nc1cccc(C(F)(F)F)c1)oc1ccccc12,0,0,32µM,0,0
COc1cc2nc(N3CCCN(C)CC3)nc(NC3CCN(C)CC3)c2cc1OC,-,-,0,-,-
Cc1cc2n(n1)C(c1c[nH]c3ccccc13)Nc1ccccc1-2 (stereo unspecified),0,0,22µM,0,0
COC(=O)c1ccc(NC(=O)CN(C)S(=O)(=O)c2ccc(Br)s2)cc1,-,-,0,-,-
OC(COc1ccc(Cl)cc1)CN1C2=NCCCN2c2ccccc21 (stereo unspecified),0,0,22µM,0,?
Cc1ccc2c(c1)c1cccc3c1n2CCN3CCC(N)=O,?,0,14µM,0,?
CSc1nc2nccc(-c3ccc(-c4ccccc4)cc3)n2n1,0,0,28.2µM,?,0
CCOc1ccc(OCC)c(NS(=O)(=O)c2cc(-c3onc(C)c3C)ccc2OC)c1,-,-,0,-,-
O=C(NCCCc1ccccc1)c1nn(-c2ccccc2)nc1CO,-,-,0,-,-
Cc1ccc(S(=O)(=O)c2cn(Cc3ccccc3)c3cc(N4CCOCC4)c(F)cc3c2=O)cc1,-,-,28µM,-,-
